Measurements reported in the supplement of paper PMC11634586.
Counter-ions that a name gives are not always drawn. Values without a mark were called inactive.

What follows are compounds tested on NCI-H1688 (assay: inhibition of cell viability relative to untreated control (fraction); higher = stronger growth inhibition, active = 0.5 or more). Conditions: 30 µM; 24 h.
Procedure: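 Natural product library (TargetMol, 640 compounds) screened on NCI-H1688 SCLC cells at 30 µM for 24 h; viability by CCK-8 absorbance at 450 nm, normalised to untreated control and expressed as inhibition rate (fraction). Compounds with >50% reduction in viability were selected as hits.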

SMILES | inhibition of cell viability
COc1ccc(CC2NCCc3cc(OC)c(OC)cc32)cc1OC (stereo not given) [Tetrahydropapaverine hydrochloride] | 0.125
CNC1CC(N)C(O)C(OC2OC(CO)C(O)C3OC4(OC(C(N)CO)C(O)C(O)C4O)OC23)C1O (stereo not given) [Hygromycin B] | 0.829 (active)
CN1CCc2cc3c(cc2C1O)OCO3 (stereo not given) [Hydrastinine hydrochloride] | 0.248
NCCc1c[nH]c2ccccc12 [Tryptamine] | -0.188
C/C=C(\C)C(=O)N[C@@H](c1ccccc1)[C@@H](O)C(=O)O[C@H]1C[C@@]2(O)[C@@H](OC(=O)c3ccccc3)[C@@H]3[C@]4(OC(C)=O)CO[C@@H]4C[C@H](O)[C@@]3(C)C(=O)[C@H](OC(C)=O)C(=C1C)C2(C)C [Cephalomannine] | 0.721 (active)
O=C1CCC[C@@H]2[C@H]3CCCN4CCC[C@@H](CN12)[C@@H]34 [(+)-Matrine] | 0.176
CC1=C2C[C@H]3[C@@H](CC=C4C[C@@H](O)CC[C@@]43C)[C@@H]2CC[C@]12O[C@@H]1C[C@H](C)CN[C@H]1[C@H]2C [Cyclopamine] | 0.162
C=C[C@H]1CN2CC[C@H]1C[C@@H]2[C@@H](O)c1ccnc2ccccc12 [Cinchonine] | -0.188
C[C@]12CC[C@H]3[C@@H](CCC4=CC(=O)CC[C@@]43C)[C@@H]1CC[C@@H]2O [Testosterone] | 0.182
COc1ccc2c(c1OC)CN1CCc3cc4c(cc3C1C2)OCO4 (stereo not given) [Tetrahydroberberine THB] | 0.0966
Cc1c2ccncc2c(C)c2c1[nH]c1ccccc12 [Ellipticine] | 0.996 (active)
CCC1=C[C@@H]2CN3CCc4c([nH]c5ccccc45)[C@@](C(=O)OC)(C2)[C@@H]13 [Catharanthine tartrate] | -0.101
CN(C)CCc1ccc(O)cc1 [Hordenine] | 0.0129
COc1ccc2c(c1)[nH]c1c(C)nccc12 [Harmine hydrochloride] | 0.813 (active)
C1=C2CCCN[C@H]2[C@@H]2C[C@H]1[C@H]1CCCCN1C2 [Aloperine] | 0.311
CC(=O)OCC1=C(C(=O)O)N2C(=O)[C@@H](N)[C@H]2SC1 [7-Aminocephalosporanic acid] | 0.00874
COc1ccc2c3c([nH]c2c1)C(C)=NCC3 [Harmaline] | -0.11
COC1=C[C@@H]2[C@@H]3Cc4ccc(OC)c(O)c4[C@]2(CCN3C)CC1=O [Sinomenine] | -0.13
C[C@]12CC[C@H](O)C[C@@H]1CC[C@@H]1[C@@H]2CC[C@]2(C)C(=O)CC[C@@H]12 [Epiandrosterone] | -0.0121
C[C@@H]1C(=O)O[C@H]2[C@H](O)[C@@]34O[C@@H]5OC(=O)[C@H](O)[C@@]56[C@H](C(C)(C)C)[C@H](O)C(OC3=O)[C@]64[C@@]12O (stereo not given in full) [Ginkgolide C] | -0.00562
CCC1(O)C(=O)OCc2c1cc1n(c2=O)Cc2cc3ccccc3nc2-1 (single isomer, unassigned; (+)) [(+)-Camptothecin] | 0.979 (active)
Cc1c([C@H](C)[C@@H]2NC[C@@H](C)C[C@H]2O)ccc2c1C[C@H]1[C@H]2CC=C2C[C@@H](O)CC[C@@]21C [Veratramine] | 0.262
C[C@]12CC[C@H](O)CC1=CC[C@@H]1[C@@H]2CC[C@]2(C)C(=O)CC[C@@H]12 [Dehydroepiandrosterone] | 0.0365
C=C(C)[C@H]1Cc2c(ccc3c2O[C@@H]2COc4cc(OC)c(OC)cc4[C@@H]2C3=O)O1 [Rotenone] | 0.823 (active)
O=c1cccc2n1C[C@@H]1CNC[C@H]2C1 [Cytisine] | -0.243
CNC(=O)Oc1ccc2c(c1)[C@]1(C)CCN(C)[C@@H]1N2C [Physostigmine Salicylate] | 0.126
C[C@@H]1CC[C@@]2(OC1)O[C@H]1[C@@H](O)[C@H]3[C@@H]4CC[C@H]5C[C@@H](O[C@@H]6O[C@H](CO)[C@H](O[C@@H]7O[C@H](CO)[C@@H](O)[C@H](O[C@@H]8OC[C@@H](O)[C@H](O)[C@H]8O)[C@H]7O[C@@H]7O[C@H](CO)[C@H](O)[C@H](O[C@@H]8O[C@H](CO)[C@@H](O)[C@H](O)[C@H]8O)[C@H]7O)[C@H](O)[C@H]6O)[C@H](O)C[C@]5(C)[C@H]4CC[C@]3(C)[C@H]1[C@@H]2C [Digitonin] | 1.01 (active)
NCC(O)c1ccc(O)cc1 (stereo not given) [Octopamine hydrochloride] | -0.206
COC1=C[C@]23CCCN2CCc2cc4c(cc2[C@@H]3[C@@H]1O)OCO4 [Cephalotaxine] | 0.394
CCCCCCCCC(=O)NCc1ccc(O)c(OC)c1 [Nonivamide] | -0.0291
